Source: PubChem BioAssay (Tox21)
“And” between values parts separate entries of the source, which are not always exact repeats. Equal entries are not always repeated. Inconclusive results are not listed. The source made the active and inactive calls. Unless noted, the call rests on the fitted dose curve; in most records, active means well fitted curve in the direction sought with a large enough effect in the repeat runs; inconclusive means weak or mixed curves; inactive means no such curve, though single readings can be large; an effect the other way counts as inactive or inconclusive.

Experiments:
[1] = qHTS assay for identifying genotoxic compounds that show differential cytotoxicity against isogenic chicken DT40 cell lines with known DNA damage response pathways - wild type cell line (AID 743012); further: nearly all actives have a fitted effect of over 60% in size; further: potency means the concentration at half of the fitted maximal effect
Summary of the method: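 Viability by ATP luminescence (CellTiter-Glo, 30 min RT) after 40 h compound treatment at 37 C/5% CO2, using 300 parental DNA repair-proficient DT40 cells per well.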

[2] = qHTS assay for identifying genotoxic compounds that show differential cytotoxicity against isogenic chicken DT40 cell lines with known DNA damage response pathways - Rad54/Ku70 mutant cell line (AID 743015); further: nearly all actives have a fitted effect of over 60% in size; further: potency means the concentration at half of the fitted maximal effect
[3] = qHTS assay to identify small molecule antagonists of the androgen receptor (AR) signaling pathway - cell viability counter screen (AID 743033; further: nearly all actives have a fitted effect of over 45% in size; further: potency means the concentration at half of the fitted maximal effect)
[4] = qHTS assay to identify small molecule antagonists of the androgen receptor (AR) signaling pathway using the MDA cell line - cell viability counter screen (AID 743041; further: nearly all actives have a fitted effect of over 45% in size; further: potency means the concentration at half of the fitted maximal effect)
Summary of the method: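 Viability read by CellTiter-Fluor fluorescence in the same wells as the antagonist screen, added after 15.5 h of a 16 h, 37C exposure. Human breast carcinoma MDA-kb2 AR-luc cells, compounds co-dosed with agonist R1881.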

[5] = qHTS assay for identifying genotoxic compounds that show differential cytotoxicity against isogenic chicken DT40 cell lines with known DNA damage response pathways - Rev3 mutant cell line (AID 743014); further: nearly all actives have a fitted effect of over 55% in size; further: potency means the concentration at half of the fitted maximal effect
[6] = biological target: Androgen receptor (Homo sapiens) (UniProt P10275); assay: qHTS assay to identify small molecule agonists of the androgen receptor (AR) signaling pathway using the MDA cell line (AID 743040; further: nearly all actives have a fitted effect of over 20% in size)
Summary of the method: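 Luciferase agonist assay: 16 h compound exposure at 37C without CO2 in MDA-kb2 AR-luc cells, whose MMTV promoter responds to both AR and GR. Luminescence measured after 30 min room-temperature incubation with ONE-Glo.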

[7] = biological target: Androgen receptor (Homo sapiens) (UniProt P10275); assay: qHTS assay to identify small molecule antagonists of the androgen receptor (AR) signaling pathway using the MDA cell line (AID 743042; further: nearly all actives have a fitted effect of over 55% in size; further: potency means the concentration at half of the fitted maximal effect)
Summary of the method: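 Antagonist mode: compounds plus R1881 agonist added to MDA-kb2 AR-luc cells, incubated 16 h at 37C. Luciferase reporter luminescence quantified, with multiplexed CellTiter-Fluor readout for cell viability.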

[8] = biological target: Androgen receptor (Homo sapiens) (UniProt P10275); assay: qHTS assay to identify small molecule agonists of the androgen receptor (AR) signaling pathway (AID 743036; active means well fitted activation curve with a large enough effect in the signal ratio in the repeat runs, with a control signal flat, not every such curve was filed as active; the % refers to the signal ratio)
Summary of the method: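 In this Tox21 qHTS, 2,000 HEK293 AR-bla cells per well were incubated with compounds for 16 h at 37C and 5% CO2. Fluorescence intensity was recorded 2 h after adding LiveBLAzer B/G FRET substrate at room temperature.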

[9] = biological target: Androgen receptor (Homo sapiens) (UniProt P10275); assay: qHTS assay to identify small molecule antagonists of the androgen receptor (AR) signaling pathway (AID 743035; active means well fitted inhibition curve with a large enough effect in the signal ratio in the repeat runs, not every such curve was filed as active; the % refers to the signal ratio; further: potency means the concentration at half of the fitted maximal effect)
Summary of the method: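 Antagonist mode: AR-bla HEK293 cells co-treated with test compounds and agonist R1881 for 16 h at 37C, 5% CO2. Beta-lactamase activity read as FRET fluorescence after 2 h room-temperature substrate loading.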

Androgen receptor (Homo sapiens), sequence (P10275 whole entry, looked up): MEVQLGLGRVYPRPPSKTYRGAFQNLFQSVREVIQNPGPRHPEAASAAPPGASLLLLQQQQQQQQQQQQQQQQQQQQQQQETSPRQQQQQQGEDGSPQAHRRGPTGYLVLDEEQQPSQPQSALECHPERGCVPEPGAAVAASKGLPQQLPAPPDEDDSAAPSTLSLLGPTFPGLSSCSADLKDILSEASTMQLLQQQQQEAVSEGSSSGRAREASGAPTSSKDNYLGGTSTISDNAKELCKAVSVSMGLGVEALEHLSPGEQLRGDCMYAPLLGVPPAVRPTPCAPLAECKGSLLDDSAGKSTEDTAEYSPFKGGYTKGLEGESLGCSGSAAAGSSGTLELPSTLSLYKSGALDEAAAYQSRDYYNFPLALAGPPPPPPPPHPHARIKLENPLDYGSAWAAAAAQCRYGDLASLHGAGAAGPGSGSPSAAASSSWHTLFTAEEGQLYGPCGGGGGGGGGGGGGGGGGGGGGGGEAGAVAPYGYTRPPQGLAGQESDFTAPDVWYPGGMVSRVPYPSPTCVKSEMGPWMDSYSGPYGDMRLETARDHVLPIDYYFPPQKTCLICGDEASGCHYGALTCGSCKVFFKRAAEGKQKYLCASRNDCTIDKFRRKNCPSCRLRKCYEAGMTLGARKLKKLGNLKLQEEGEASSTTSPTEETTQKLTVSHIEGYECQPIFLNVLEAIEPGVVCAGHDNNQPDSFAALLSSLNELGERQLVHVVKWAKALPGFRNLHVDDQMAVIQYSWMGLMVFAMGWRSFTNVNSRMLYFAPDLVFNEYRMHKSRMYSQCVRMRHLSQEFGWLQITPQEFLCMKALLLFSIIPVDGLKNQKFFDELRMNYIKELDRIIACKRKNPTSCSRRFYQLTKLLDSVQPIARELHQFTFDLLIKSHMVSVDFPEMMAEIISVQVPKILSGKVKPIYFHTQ

With `CC1=C(/C=C/C(C)=C/C=C/C(C)=C\C=O)C(C)(C)CCC1` the Potency [1] was 14.5 µM (active), the Potency [2] was 13 µM (active) and the Potency [3] was 29.3 µM (active). For the same compound, the Potency [4] was “inactive”.
With `CCOC(=O)N1CCC(=C2c3ccc(Cl)cc3CCc3cccnc32)CC1` the Potency [5] was 7.5 µM (active) and 9.69 µM (active), the Potency [2] was 9.44 µM (active) and 10.9 µM (active) and the Potency [3] was 17.4 µM (active).
With `CC(=O)Oc1ccc(C2(c3ccc(OC(C)=O)cc3)Oc3ccccc3NC2=O)cc1` the Potency [3] was “inactive” and the Potency [4] was “inactive”.
For `O=C(c1ccccc1)c1cc(Cl)ccc1O`, the Potency [1] was “inactive”, the Potency [5] was “inactive” and the Potency [2] was “inactive”. The Potency [4] was “inactive”.
In the case of `CC(C)(c1cc(Br)c(O)c(Br)c1)c1cc(Br)c(O)c(Br)c1`, the Potency [1] is reported as 57.9 µM (active), the Potency [5] is reported as 60.9 µM (active) and 64.9 µM (active) and the Potency [2] is reported as 51.6 µM (active). For the same compound, the Potency [4] was “inactive”.
For `c1cc(OCC2CO2)cc(OCC2CO2)c1` (stereo not drawn), the Potency [1] was 0.856 µM (active), the Potency [5] was 0.0763 µM (active) and the Potency [2] was 1.36 µM (active). For the same compound, the Potency [6] was “inactive” and the Potency [4] was “inactive”.
In the case of `CCC(C)c1cc([N+](=O)[O-])cc([N+](=O)[O-])c1OC(=O)OC(C)C` (stereo not drawn), the Potency [1] is reported as 30.6 µM (active), the Potency [2] is reported as 30.6 µM (active) and the Potency [6] is reported as “inactive”. For the same compound, the Potency [4] was 54.5 µM (active) and the Potency [7] was 27.3 µM (active).
With `C=CC(=O)OCCOCC(CC)(COCCOC(=O)C=C)COCCOC(=O)C=C` the Potency [5] was 4.51 µM (active) and the Potency [2] was 5.06 µM (active).
With `CN1CCN(C2Cc3ccccc3Sc3ccc(Cl)cc32)CC1` (stereo not drawn) the Potency [1] was 5.96 µM (active), the Potency [5] was 6.68 µM (active) and the Potency [2] was 9.44 µM (active). For the same compound, the outcome [8] was “inactive”, the Potency [6] was “inactive” and the Potency [7] was “inactive”.
With `C=C[C@](C)(O)CC[C@@H]1[C@@]2(C)CCCC(C)(C)[C@@H]2CC[C@@]1(C)O` the Potency [2] was 19.3 µM (active) and the Potency [4] was “inactive”.
For `CCCOc1sc(C(=O)N2CCC(c3cc(CN)ccc3F)CC2)c(C)c1Br`, the Potency [1] was 14.1 µM (active), the Potency [5] was 17.7 µM (active) and the Potency [2] was 14.1 µM (active). The Potency [3] was 20 µM (active), the Potency [6] was “inactive” and the Potency [4] was 49.9 µM (active). The Potency [7] was 44.5 µM (active).
In the case of `C=C1C(C)(C)[C@@]2(Cl)C(Cl)[C@]1(Cl)C(Cl)(Cl)C2(Cl)Cl` (stereo partly drawn), the Potency [1] is reported as 47.7 µM (active), the Potency [5] is reported as 6.73 µM (active) and the Potency [2] is reported as 23.9 µM (active). The outcome [8] was “inactive”, the Potency [6] was “inactive” and the Potency [4] was “inactive”. The Potency [7] was “inactive”.
With `COc1ccc2sc(C(=O)Nc3nnn[nH]3)c(OC(C)C)c2c1` the Potency [5] was 27.2 µM (active), the Potency [2] was 17.2 µM (active) and the Potency [3] was 24.5 µM (active).
In the case of `O=C1Nc2ccc(Cl)cc2[C@@](C#CC2CC2)(C(F)(F)F)O1`, the Potency [1] is reported as 26.6 µM (active), the Potency [5] is reported as 26.6 µM (active) and the Potency [2] is reported as 21.1 µM (active). For the same compound, the Potency [4] was “inactive”.
In the case of `C/C=C/C(=O)Oc1c(CCCCCC(C)C)cc([N+](=O)[O-])cc1[N+](=O)[O-]`, the Potency [1] is reported as 3.44 µM (active), the Potency [5] is reported as 3.44 µM (active) and the Potency [2] is reported as 2.43 µM (active). For the same compound, the Potency [4] was 7.7 µM (active).
For `O=C(NO)c1ccccc1`, the Potency [5] was 44.9 µM (active), the Potency [2] was 50.4 µM (active) and the Potency [6] was “inactive”. For the same compound, the Potency [4] was “inactive” and the Potency [7] was “inactive”.
For `CC(O)C#CC(C)O` (stereo not drawn), the Potency [1] was 9.59 µM (active), the Potency [5] was 7.62 µM (active) and the Potency [2] was 10.8 µM (active). The Potency [4] was “inactive”.
In the case of `O=C1c2c(O)ccc(O)c2C(=O)c2c(NCCNCCO)ccc(NCCNCCO)c21`, the Potency [1] is reported as 0.0072 µM (active), the Potency [9] is reported as 0.512 µM (active) and the Potency [6] is reported as “inactive”. The Potency [4] was 9.43 µM (active) and the Potency [7] was 5.07 µM (active).
With `Cc1c(C(=O)O)cccc1[N+](=O)[O-]` the Potency [9] was “inactive”, the outcome [8] was “inactive” and the Potency [6] was “inactive”. For the same compound, the Potency [4] was “inactive”.
With `CCOC(=O)C1=C(C)NC(C)=C(C(=O)OCC)C1c1ccccc1/C=C/C(=O)OC(C)(C)C` the Potency [1] was 2.66 µM (active), the Potency [5] was 3.76 µM (active) and the Potency [2] was 5.96 µM (active). The Potency [6] was “inactive” and the Potency [4] was “inactive”.
In the case of `CCCCCCCCCCOCC(O)CN` (stereo not drawn), the Potency [1] is reported as 4.73 µM (active), the Potency [5] is reported as 6.68 µM (active) and the Potency [2] is reported as 7.5 µM (active). For the same compound, the Potency [3] was “inactive”, the outcome [8] was “inactive” and the Potency [6] was “inactive”.
With `O=C1C=CC(=O)N1c1ccccc1` the Potency [1] was 1.09 µM (active), the Potency [5] was 1.22 µM (active) and the Potency [2] was 1.37 µM (active). The Potency [6] was “inactive”, the Potency [4] was 48.6 µM (active) and the Potency [7] was 27.3 µM (active).
For `COc1cc(C(=O)NS(=O)(=O)c2ccccc2C)ccc1Cc1cn(C)c2ccc(NC(=O)OC3CCCC3)cc12`, the Potency [1] was “inactive” and the Potency [4] was “inactive”.
With `N#CSCSc1nc2ccccc2s1` the Potency [5] was 0.969 µM (active), the Potency [2] was 0.969 µM (active) and the Potency [3] was 13.8 µM (active). The Potency [6] was “inactive”.
For `CC(NCCC(c1ccccc1)c1ccccc1)c1ccccc1` (stereo not drawn), the Potency [1] was 2.98 µM (active), the Potency [5] was 4.22 µM (active) and the Potency [2] was 5.31 µM (active). For the same compound, the Potency [3] was 21.3 µM (active), the Potency [9] was 21.3 µM (active) and the Potency [6] was “inactive”. For the same compound, the Potency [4] was 23.7 µM (active) and the Potency [7] was 23.7 µM (active).
With `CCN1CCN(c2cc(-c3ccc(F)cc3)c3c(n2)CCCCCC3)CC1` the Potency [2] was “inactive”, the Potency [3] was “inactive” and the Potency [9] was “inactive”. The Potency [6] was “inactive”, the Potency [4] was “inactive” and the Potency [7] was “inactive”.
In the case of `CN(C)c1ccc(N=Nc2ccccc2C(=O)O)cc1`, the Potency [1] is reported as “inactive”, the Potency [5] is reported as “inactive” and the Potency [3] is reported as “inactive”. The Potency [4] was “inactive”.
In the case of `O=C(Nc1ccc(Cl)c(Cl)c1)c1cc(Cl)cc(Cl)c1O`, the Potency [1] is reported as 6.11 µM (active), the Potency [5] is reported as 4.86 µM (active) and the Potency [2] is reported as 4.86 µM (active). The Potency [3] was 1.95 µM (active) and the Potency [4] was 12.2 µM (active).
For `CC(C)(C)C1=CC(=O)C=C(C(C)(C)C)C1=O`, the Potency [3] was “inactive” and the Potency [4] was “inactive”.
